Consider 15 compounds from PubChem BioAssay (NCATS).

Activity calls are given as the source filed them. The rule behind the calls is not given here. A value given as a limit tells only on which side of the number the result lay.
Potency is the fitted concentration of half-maximal effect.

This assay relates to HIV-1 nucleocapsid protein NCp7 (binding to TG oligonucleotide). As to the kind of experiment: HIV Nucleocapsid (AID 346).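 Note: potency is for inhibitors that block NC binding and lower polarization.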 To be noted: HIV-1 NC / fluorescein-TGTGTGTG probe, fluorescence polarization. Summed up:
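HIV-1 NC (100 nM) binding to fluorescein-labelled ssDNA TG4xF (10 nM) in Hepes pH 7.5, 250mM NaCl, 1uM ZnCl2, TCEP and 2-mercaptoethanol; compounds pin-transferred, 1 hr room temperature, fluorescence polarization read on CCD imager.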
For orientation: Fluorescence polarisation rises when a labelled molecule tumbles more slowly, as on binding a larger partner.
Take `O=C(c1ccco1)N1CCC2(CCN(Cc3ccccc3)CC2)CC1`: the Potency is > 20 µM (inactive).

For `O=c1c(-c2cccs2)nc2cnc(N3CCOCC3)nc2n1Cc1ccc(F)cc1`, the Potency was > 20 µM (inactive).

With `O=C(c1ccncc1)N1CCC2(CC1)CCN(c1ccccc1)CC2`, the Potency was > 20 µM (inactive).

Turning to `CC(=O)N1CCC2(CCCN(c3ccccn3)C2)CC1`, the Potency is > 20 µM (inactive).

Consider `COc1ccccc1CN1CCCC2(CCN(C(C)=O)CC2)C1`, for which the Potency was > 20 µM (inactive).

For `COC(=O)N1CCC[C@@]2(CCN(c3ccncc3)C2)C1`, the Potency was > 20 µM (inactive).

Regarding `COc1ccccc1CN1CCCC2(CCN(C(=O)c3cnccn3)CC2)C1`, the Potency is > 20 µM (inactive).

For the compound `Cc1cnc(CNc2nc(-c3ccc4c(c3)OCO4)nc3ccccc23)cn1`, the Potency was > 20 µM (inactive).

Regarding `O=c1c(-c2cccs2)nc2cnc(Oc3cccc(Cl)c3)nc2n1C1CC1`, the Potency was > 20 µM (inactive).

Take `COc1ccc(NC(=O)N2CC[C@@]3(CCCN(C(=O)c4cccn4C)C3)C2)cc1`: the Potency was > 20 µM (inactive).

In the case of `Cc1ccccc1-c1ccc2ncnc(N3CCN(C)CC3)c2c1`, the Potency is > 20 µM (inactive).

For the compound `O=C(c1ccncc1)N1CCC2(CC1)CCN(c1ccccn1)CC2`, the Potency is > 20 µM (inactive).

`Cc1cnc(CNc2nc(-c3ccc(N(C)C)cc3)nc3ccccc23)cn1`: the Potency was > 20 µM (inactive).

For `COCCn1c(=O)c(-c2ccccc2)nc2cnc(N3CCN(C)CC3)nc21`, the Potency is > 20 µM (inactive).

For `COc1ncc2nc(-c3ccc(F)cc3)c(=O)n(Cc3ccc(F)cc3)c2n1`, the Potency was > 20 µM (inactive).
